An excerpt weighted towards active compounds, which were near 2.5% of everything screened.
HSF1 inh: HSF1 inhibition. AID 2098. activity change, negative = inhibition, % at 7.5 µM (by protocol). 300,000 compounds, 0.77% hits. NIH3T3-HGL HSE-luciferase, MG132-induced, luminescence 8 h; hits give low values;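 active means more than half of replicate wells show activity change below -50%, luminescence cut by over half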;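 further: luciferase reports HSF-1 transcriptional activity via heat shock element; 0% = median of DMSO wells and -100% = zero luminescence signal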
HSF-1 act: increases HSF-1 driven luciferase reporter signal. NIH3T3-HGL HSF-1 luciferase reporter, MG132, 8 h; 100% = twice DMSO control signal. activation, % at 9 µM. 300,000 compounds, 1.7% hits. AID 504408;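 active means mean replicate activation of at least 50% with a set share of replicates each reaching 50%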;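 further: 0% = median of the neutral control wells and 100% = twice that signal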
NPR1 activator: GC-A (human) enzyme activation; activation, % at 10 µM; 370,000 compounds, 0.14% hits; HEK293 GC-A cells, cGMP TR-FRET, EC30 ANP; 0% at EC30 ANP, 100% saturating ANP; AID 1671463; P16066; in the data active means activation above about 40%
Target sequence (P16066 whole entry, looked up): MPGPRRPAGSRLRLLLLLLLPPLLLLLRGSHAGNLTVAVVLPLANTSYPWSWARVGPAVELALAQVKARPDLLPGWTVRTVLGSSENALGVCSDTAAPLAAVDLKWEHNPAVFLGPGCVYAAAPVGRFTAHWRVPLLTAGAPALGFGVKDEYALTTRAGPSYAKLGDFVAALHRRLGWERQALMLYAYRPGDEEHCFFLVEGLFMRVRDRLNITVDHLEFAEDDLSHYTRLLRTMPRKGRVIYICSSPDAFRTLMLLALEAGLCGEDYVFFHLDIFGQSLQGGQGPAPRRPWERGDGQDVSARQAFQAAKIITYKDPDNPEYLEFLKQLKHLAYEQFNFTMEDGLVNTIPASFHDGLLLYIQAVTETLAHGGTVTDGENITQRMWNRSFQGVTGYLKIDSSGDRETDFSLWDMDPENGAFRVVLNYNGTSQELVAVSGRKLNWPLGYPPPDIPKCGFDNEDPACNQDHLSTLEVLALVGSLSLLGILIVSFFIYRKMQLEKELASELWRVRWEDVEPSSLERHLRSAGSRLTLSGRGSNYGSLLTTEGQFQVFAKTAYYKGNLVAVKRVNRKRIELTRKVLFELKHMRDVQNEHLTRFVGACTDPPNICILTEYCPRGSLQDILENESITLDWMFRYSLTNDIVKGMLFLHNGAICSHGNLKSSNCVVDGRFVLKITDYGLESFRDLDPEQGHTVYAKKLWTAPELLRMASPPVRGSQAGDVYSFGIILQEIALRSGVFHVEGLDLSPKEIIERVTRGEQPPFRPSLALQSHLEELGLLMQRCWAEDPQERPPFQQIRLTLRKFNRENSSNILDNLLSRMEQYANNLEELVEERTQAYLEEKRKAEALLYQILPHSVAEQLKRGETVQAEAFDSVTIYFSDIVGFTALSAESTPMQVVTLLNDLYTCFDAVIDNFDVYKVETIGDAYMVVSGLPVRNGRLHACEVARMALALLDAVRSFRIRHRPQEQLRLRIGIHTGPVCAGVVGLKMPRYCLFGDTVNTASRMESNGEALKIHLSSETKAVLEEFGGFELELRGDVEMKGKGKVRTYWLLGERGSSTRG
aDG glyco act: increases alpha dystroglycan glycosylation; Pro5-aDG cells, alpha-DG glycosylation AlphaScreen (IIH6); 0% Pro5, 100% B10-LARGE cell signal; activation, % at 10 µM; 360,000 compounds, 0.22% hits;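 active means activation of at least 8% versus controls, or a plate z-score of at least 8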;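 further: Pro5 are CHO cells carrying HIG-tagged alpha-DG that lacks glycosylation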
NPR2 activator: GC-B (human) receptor activation. AID 1920062. P20594. activation, % at 10 µM. HEK293-GC-B cells, CNP EC30, cGMP TR-FRET; 0% at EC30 CNP, 100% saturating CNP. 370,000 compounds, 0.11% hits;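 active means activation at 10 µM reaching about 35% in either raw or pattern-adjusted values, limit read from the data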
DYRK1A inh: blocks rat Dyrk1A kinase activity; Q63470; ADP-Glo luminescence, NFATc1 peptide; inhibition, % at 12.5 µM; 310,000 compounds, 0.43% hits; in the data active means inhibition above about 50%;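 further: plate controls were vehicle with enzyme for no effect and no enzyme for full effect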
aDG glyco conf: alpha-DG glycosylation activation, confirmation | activation, % at 10 µM (by protocol) | 600 compounds, 17% hits | Pro5-aDG cells, IIH6 AlphaLISA; scaled to LARGE-overexpressing B10 cells as 100% | shares compounds with aDG glyco act;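 active means activation of at least 7% in one or more replicates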;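 further: cells exposed to compound for two days before detection; 0% = DMSO-treated Pro5 cells and 100% = DMSO-treated B10-LARGE cells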
An asterisk follows results filed as active; x = no result shown.

SMILES | HSF1 inh | HSF-1 act | NPR1 activator | aDG glyco act | NPR2 activator | DYRK1A inh | aDG glyco conf
Brc1ccccc1OCCCCn1cnc2ccccc21 | 25 | 25 | -1 | 10* | -4 | x | 2
S=C(Nc1ccccc1)N1CCCCC1 | 3 | 11 | 3 | 0 | 7 | 0 | x
C/C(=N\NC(=O)c1ccc(Cl)cc1)c1cccnc1 | 8 | 8 | 8 | 0 | -1 | -3 | x
CCc1cc(CNC(=O)c2ccc3nc(Cc4ccc(OC)c(OC)c4)oc3c2)on1 | 12 | 16 | 2 | 8.2* | -4 | -2 | 2
O=C(Nc1ccccn1)c1ccc([N+](=O)[O-])cc1Cl | 10 | 26 | 1 | 0 | 8 | 5 | x
CC(C)Oc1cc(F)ccc1-c1cc(C(=O)Nc2ccc(C(C)C)cc2)[nH]n1 | x | x | -3 | 12* | -1 | x | 0
COc1cc(/C=C/c2nc3ccccc3s2)cc(OC)c1O | 0 | 32 | 4 | 0 | 2 | 6 | x
Cn1c(=N)n(CC(=O)c2ccc(Br)cc2)c2ccccc21 | 1 | 3 | 2 | 4.8* | -1 | 2 | 6.1*
COc1ccc(NC(=O)c2cc(OC)c(OC)c(OC)c2)cn1 | -8 | -1 | 0 | 3.7* | 0 | 0 | 0
CC1(C)Cc2ccccc2C(Nn2cnnc2)=N1 | -9 | -3 | -1 | 0 | 0 | -9 | x
COc1ccc(CN=Cc2c(O)[nH]c3ccccc23)cc1 | 1 | 17 | 4 | 0 | 1 | 3 | x
O=C(NCCN1CCOCC1)c1ccc(Cl)c(S(=O)(=O)N2CCCCCC2)c1 | 0 | 6 | 1 | 4.7* | 0 | 11 | -1
Cc1cccc(NC(=O)c2ccc(N3CCOCC3)c([N+](=O)[O-])c2)n1 | 7 | 2 | 2 | 0 | -5 | 7 | x
CC(=O)c1c(C)[nH]c(C(=O)OCc2ccccc2)c1C | 9 | 26 | 5 | 2 | 2 | 0 | x
CCOC(=O)c1c(C)c(C(=O)NCc2cccnc2)c(C)n1C | -3 | -2 | -1 | 0 | 5 | 6 | x
CCC(=O)N1c2ccc(S(=O)(=O)N3CCN(c4ccc([N+](=O)[O-])cc4)CC3)cc2CC1C (stereo unspecified) | -2 | 6 | 1 | 8.8* | 4 | -2 | 0
COc1ccc(Oc2ccc(N/C=C/C(=O)C(C)(C)C)cc2)cc1 | 14 | 22 | 3 | 0 | -5 | -3 | x
Cc1ccc(NC(=O)CSc2nc3c(c(=O)[nH]2)CCC3)c(C)c1 | 4 | 6 | -1 | 7.4* | 9 | -5 | 2
CCn1c(SCC(=O)NC2(C#N)CCCCC2)nc2ccccc2c1=O | 1 | 2 | 5 | 4.0* | 4 | -8 | 0
N#C/C(=C\c1cccc(Cl)c1)c1n[nH]c(Cn2cncn2)n1 | -1 | 1 | 8 | 2.9* | -5 | 5 | 0
CCN1CCc2c(sc(NC(=O)c3ccc(S(=O)(=O)N4CCOCC4)cc3)c2C(N)=O)C1 | -2 | -9 | -2 | 88* | -6 | -1 | 3
COc1cccc(-c2c(C(=O)N/N=C/c3ccoc3)nnn2-c2nonc2N)c1 | 2 | 0 | 1 | 0 | 0 | 17 | x
CC(=O)Nc1cccc(C(=O)/C=C/c2ccc(C)cc2)c1 | -47 | -59 | -1 | 0 | -3 | 2 | x
Cc1cc(C)c(O)c(-c2cc(C(=O)Nc3cccnc3)[nH]n2)c1 | 1 | 2 | -5 | 0 | -1 | 8 | x
COc1ccc(C(=O)NC(=S)N2CCCCC2)cc1 | 1 | 6 | 2 | 3.6* | -4 | 8 | -1

Source: PubChem BioAssay (several laboratories)
